Results filed as inconclusive are left out. Some compounds were tested as several samples or in several runs, with calls that do not always agree. Activity calls are given as the source filed them. Unless noted, calls come from the whole dose curve; as a rule, active = well fitted curve in the direction sought with a large enough effect in the repeat runs; inconclusive = weak or mixed curves; inactive = no such curve, though single readings can be large; an effect the other way counts as inactive or inconclusive.
Columns and labels:
[1] = target: Estrogen receptor (Homo sapiens) (UniProt P03372); test: qHTS assay to identify small molecule antagonists of the estrogen receptor alpha (ER-alpha) signaling pathway using the BG1 cell line in the presence of 0.1 nM 17-beta-estradiol (AID 1259244); note: nearly all actives have a fitted effect of over 50% in size
Estrogen receptor (Homo sapiens), sequence (P03372 whole entry, looked up): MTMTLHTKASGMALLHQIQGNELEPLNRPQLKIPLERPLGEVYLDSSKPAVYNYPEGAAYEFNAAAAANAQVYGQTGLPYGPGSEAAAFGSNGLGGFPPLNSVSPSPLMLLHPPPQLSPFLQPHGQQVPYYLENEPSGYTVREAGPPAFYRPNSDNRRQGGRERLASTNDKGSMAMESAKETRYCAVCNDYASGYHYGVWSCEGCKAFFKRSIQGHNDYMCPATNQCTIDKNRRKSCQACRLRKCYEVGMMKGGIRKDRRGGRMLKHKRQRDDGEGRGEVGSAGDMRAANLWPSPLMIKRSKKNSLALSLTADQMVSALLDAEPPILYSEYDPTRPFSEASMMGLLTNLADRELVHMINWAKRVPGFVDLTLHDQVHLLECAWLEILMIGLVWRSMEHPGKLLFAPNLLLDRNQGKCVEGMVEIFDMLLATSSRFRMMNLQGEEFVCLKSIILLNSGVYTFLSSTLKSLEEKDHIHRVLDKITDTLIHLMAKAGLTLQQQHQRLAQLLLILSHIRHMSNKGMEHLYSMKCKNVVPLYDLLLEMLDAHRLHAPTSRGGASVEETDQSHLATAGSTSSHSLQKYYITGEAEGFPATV
Method in brief: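 VM7Luc4E2 cells (endogenous full-length ER-alpha, stable 4xERE-luciferase) were grown 5 days in phenol red-free medium with charcoal-stripped FBS, then exposed 22 h at 37C to compounds plus 0.1 nM (final) 17beta-estradiol; ONE-Glo luminescence read-out.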

[2] = qHTS assay to identify small molecule HDAC inhibitors (AID 1259364); note: top concentration of the series differs between compounds; nearly all actives have a fitted effect of over 45% in size
Method in brief: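 Wild-type HCT-116 cells were plated overnight, exposed to compounds for 2 h at 37 °C, then given HDAC-Glo class I/II luminogenic reagent for 30 min at room temperature before luminescence was read.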

[3] = qHTS assay to identify small molecule HDAC inhibitors - cell viability counter screen (AID 1259365); note: series mostly up to about 92 µM; nearly all actives have a fitted effect of over 50% in size
Method in brief: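 Counter screen in wild-type HCT-116 cells: compounds dissolved in DMSO are pin-transferred onto overnight-plated cells and left 2hr at 37C. ATP-based CellTiter-Glo luminescence then measures viable cells.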

[4] = qHTS assay to identify small molecule agonists of the sonic hedgehog signaling (Shh) pathway - cell viability counter screen (AID 1259366); note: nearly all actives have a fitted effect of over 50% in size
Method in brief: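 Cells are plated at 2,000 per well and left 4hr at 37C, 5% CO2 before compound addition. After 23hr of treatment, CellTiter-Fluor reagent is added for 1hr at 37C and fluorescence is measured.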

[5] = qHTS assay to identify small molecule antagonists of the sonic hedgehog signaling (Shh) pathway - cell viability counter screen (AID 1259367); note: nearly all actives have a fitted effect of over 55% in size
Method in brief: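 NIH/3T3-derived Gli1-Luc reporter cells, 2,000/well, plated 4 hr before compound addition, then stimulated with conditioned medium for 24 hr at 37C. Viability measured in the same wells by CellTiter-Fluor fluorescence, reagent added at 23 hr for 1 hr.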

[6] = qHTS assay to identify small molecule agonists of the sonic hedgehog signaling (Shh) pathway (AID 1259368; calls by dose curve; note: series mostly up to about 92 µM; nearly all actives have a fitted effect of over 15% in size)
Method in brief: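 NIH/3T3-derived 3T3Gli1-Luc cells carrying a stably integrated Gli1 response element–firefly luciferase reporter were plated, left 4 hr at 37 C, then given compounds in DMSO for 24 hr. Luminescence was read 30 min after adding luciferase reagent.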

[7] = qHTS assay to identify small molecule antagonists of the sonic hedgehog signaling (Shh) pathway (AID 1259369; calls by dose curve; note: nearly all actives have a fitted effect of over 45% in size; note: potency is the fitted concentration of half-maximal effect)
Method in brief: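 NIH/3T3-derived 3T3Gli1-Luc cells with stably integrated Gli1-Luc reporter were preincubated 4hr at 37 C, then given compounds in DMSO plus Shh conditioned medium and incubated 24hr. Firefly luciferase luminescence read after 30min reagent at room temperature.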

[8] = qHTS assay to identify small molecule agonists of the androgen receptor (AR) signaling pathway in the presence of an antagonist - cell viability counter screen (AID 1259379); note: series mostly up to about 92 µM; nearly all actives have a fitted effect of over 25% in size
Method in brief: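 MDA-kb2 human breast carcinoma cells (stable MMTV-luciferase, AR/GR responsive) were seeded 3,000 cells/well, pre-incubated 5 hr at 37C without CO2, then given 3.0uM nilutamide and compounds at 15 concentrations for 16 hr. Viability was read by CellTiter-Fluor fluorescence.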

[9] = qHTS assay to identify small molecule agonists of the estrogen receptor beta (ER-beta) signaling pathway - cell viability counter screen (AID 1259380); note: nearly all actives have a fitted effect of over 30% in size; note: potency is the fitted concentration of half-maximal effect
Method in brief: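 ER-beta-UAS-bla HEK293T cells in medium with 2% charcoal-stripped FBS were preincubated 6 hr at 37C, dosed with compound in DMSO for 16 hr, then after the bla read, CellTiter-Glo was added for 30 min at room temperature; luminescence recorded.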

[10] = target: Androgen receptor (Homo sapiens) (UniProt P10275); test: qHTS assay to identify small molecule agonists of the androgen receptor (AR) signaling pathway in the presence of an antagonist (AID 1259381; calls by dose curve; note: nearly all actives have a fitted effect of over 15% in size)
Androgen receptor (Homo sapiens), sequence (P10275 whole entry, looked up): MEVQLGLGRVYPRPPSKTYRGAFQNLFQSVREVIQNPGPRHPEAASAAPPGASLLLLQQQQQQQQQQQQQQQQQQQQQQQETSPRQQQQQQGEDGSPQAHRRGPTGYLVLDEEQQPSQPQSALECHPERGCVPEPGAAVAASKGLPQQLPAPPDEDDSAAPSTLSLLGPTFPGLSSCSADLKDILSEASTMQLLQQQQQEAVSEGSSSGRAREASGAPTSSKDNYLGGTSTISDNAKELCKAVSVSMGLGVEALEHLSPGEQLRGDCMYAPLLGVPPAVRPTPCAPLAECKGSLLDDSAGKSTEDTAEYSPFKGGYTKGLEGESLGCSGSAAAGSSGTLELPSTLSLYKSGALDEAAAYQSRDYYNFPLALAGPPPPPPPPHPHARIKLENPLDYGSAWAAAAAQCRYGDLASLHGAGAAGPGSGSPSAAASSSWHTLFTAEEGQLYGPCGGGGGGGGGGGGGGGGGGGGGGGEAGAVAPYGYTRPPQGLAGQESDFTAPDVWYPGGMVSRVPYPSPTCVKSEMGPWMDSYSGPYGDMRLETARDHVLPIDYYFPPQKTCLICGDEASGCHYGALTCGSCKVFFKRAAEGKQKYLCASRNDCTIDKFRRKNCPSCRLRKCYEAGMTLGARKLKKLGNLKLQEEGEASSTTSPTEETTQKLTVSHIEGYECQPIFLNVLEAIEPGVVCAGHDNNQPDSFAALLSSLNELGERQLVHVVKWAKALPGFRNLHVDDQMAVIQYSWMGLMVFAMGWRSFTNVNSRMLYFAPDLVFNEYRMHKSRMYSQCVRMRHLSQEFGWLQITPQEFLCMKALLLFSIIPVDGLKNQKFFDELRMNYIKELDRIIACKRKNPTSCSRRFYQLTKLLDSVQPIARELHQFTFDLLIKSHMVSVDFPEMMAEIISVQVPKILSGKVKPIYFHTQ
Method in brief: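 MDA-kb2 human breast carcinoma cells carrying an MMTV-luciferase reporter (AR- and GR-responsive) were treated with compounds at 15 concentrations plus 3.0uM final nilutamide for 16hr at 37C without CO2; luminescence was read after ONE-Glo addition.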

[11] = qHTS assay to identify small molecule antagonists of the estrogen receptor beta (ER-beta) signaling pathway - cell viability counter screen (AID 1259382); note: nearly all actives have a fitted effect of over 55% in size; note: potency is the fitted concentration of half-maximal effect
Method in brief: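 ER-beta-UAS-bla HEK293T cells (2,000/well, 2% charcoal-stripped FBS) were pre-incubated 6 hr at 37C, then given compound plus 1nM final 17-beta-estradiol for 16 hr. Viability was read in the same wells by CellTiter-Glo luminescence after 30 min at room temperature.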

[12] = target: Estrogen receptor (Homo sapiens) (UniProt P03372); test: qHTS assay to identify small molecule agonists of the estrogen receptor alpha (ER-alpha) signaling pathway in the presence of an antagonist (AID 1259383; calls by dose curve; note: top concentration of the series differs between compounds; nearly all actives have a fitted effect of over 15% in size)
Method in brief: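 VM7Luc4E2 cells (endogenous full-length ER-alpha, 4×ERE-luciferase) were precultured 5 days in phenol red-free medium with 10% charcoal-stripped FBS, given 10.0nM ICI-182,780 (final), then treated with compounds at 15 concentrations for 22hr at 37C; luminescence read with ONE-Glo.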

[13] = target: Thyrotropin receptor (Homo sapiens) (UniProt P16473); test: qHTS assay to identify small molecule antagonists of the thyroid stimulating hormone receptor (TSHR) signaling pathway (AID 1259385; calls by dose curve; note: nearly all actives have a fitted effect of over 20% in size)
Thyrotropin receptor (Homo sapiens), sequence (P16473 whole entry, looked up): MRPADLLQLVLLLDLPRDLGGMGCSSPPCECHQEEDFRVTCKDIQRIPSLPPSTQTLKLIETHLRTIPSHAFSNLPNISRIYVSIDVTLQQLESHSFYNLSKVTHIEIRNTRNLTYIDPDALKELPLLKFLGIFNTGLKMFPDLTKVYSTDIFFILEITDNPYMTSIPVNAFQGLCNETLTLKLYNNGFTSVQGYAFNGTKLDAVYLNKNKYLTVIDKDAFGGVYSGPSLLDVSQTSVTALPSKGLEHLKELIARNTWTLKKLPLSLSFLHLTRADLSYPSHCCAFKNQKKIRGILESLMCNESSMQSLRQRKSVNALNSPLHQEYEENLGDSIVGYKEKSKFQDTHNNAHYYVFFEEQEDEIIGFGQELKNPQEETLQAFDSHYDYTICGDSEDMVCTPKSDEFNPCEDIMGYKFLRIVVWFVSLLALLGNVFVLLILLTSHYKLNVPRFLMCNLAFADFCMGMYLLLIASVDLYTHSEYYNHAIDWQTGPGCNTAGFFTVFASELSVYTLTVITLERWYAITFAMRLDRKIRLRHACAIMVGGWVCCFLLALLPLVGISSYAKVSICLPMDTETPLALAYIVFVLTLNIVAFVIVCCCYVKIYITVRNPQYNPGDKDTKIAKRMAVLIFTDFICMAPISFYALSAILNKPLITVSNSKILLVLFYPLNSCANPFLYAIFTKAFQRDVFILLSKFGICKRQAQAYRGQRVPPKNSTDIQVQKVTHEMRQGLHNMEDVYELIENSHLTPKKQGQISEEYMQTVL
Method in brief: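 TSHR-HEK293 cells (800/well) plated 18 h, then compounds with Ro20-1724 and TSH at 1.5 ng/mL final, 30 min at room temperature. cAMP quantified by HTRF (cAMP-d2/anti-cAMP-cryptate, 1 h); 15 concentrations in triplicate.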

[14] = qHTS assay to identify small molecule agonists of the estrogen receptor alpha (ER-alpha) signaling pathway in the presence of an antagonist - cell viability counter screen (AID 1259386); note: series mostly up to about 92 µM; nearly all actives have a fitted effect of over 30% in size
Method in brief: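 VM7Luc4E2 cells (endogenous full-length ER-alpha, 4×ERE-luciferase) were held 5 days in phenol red-free medium with 10% charcoal-stripped FBS, plated, then given 10.0nM ICI-182,780 and compounds at 15 concentrations for 22hr at 37C; viability read by CellTiter-Fluor fluorescence.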

[15] = target: Progesterone receptor (Homo sapiens) (UniProt P06401); test: qHTS assay to identify small molecule antagonists of the progesterone receptor (PR) signaling pathway (AID 1346795; active = well fitted inhibition curve with a large enough effect in the signal ratio in the repeat runs, not every such curve was filed as active; the % refers to the signal ratio; note: potency is the fitted concentration of half-maximal effect)
Progesterone receptor (Homo sapiens), sequence (P06401 whole entry, looked up): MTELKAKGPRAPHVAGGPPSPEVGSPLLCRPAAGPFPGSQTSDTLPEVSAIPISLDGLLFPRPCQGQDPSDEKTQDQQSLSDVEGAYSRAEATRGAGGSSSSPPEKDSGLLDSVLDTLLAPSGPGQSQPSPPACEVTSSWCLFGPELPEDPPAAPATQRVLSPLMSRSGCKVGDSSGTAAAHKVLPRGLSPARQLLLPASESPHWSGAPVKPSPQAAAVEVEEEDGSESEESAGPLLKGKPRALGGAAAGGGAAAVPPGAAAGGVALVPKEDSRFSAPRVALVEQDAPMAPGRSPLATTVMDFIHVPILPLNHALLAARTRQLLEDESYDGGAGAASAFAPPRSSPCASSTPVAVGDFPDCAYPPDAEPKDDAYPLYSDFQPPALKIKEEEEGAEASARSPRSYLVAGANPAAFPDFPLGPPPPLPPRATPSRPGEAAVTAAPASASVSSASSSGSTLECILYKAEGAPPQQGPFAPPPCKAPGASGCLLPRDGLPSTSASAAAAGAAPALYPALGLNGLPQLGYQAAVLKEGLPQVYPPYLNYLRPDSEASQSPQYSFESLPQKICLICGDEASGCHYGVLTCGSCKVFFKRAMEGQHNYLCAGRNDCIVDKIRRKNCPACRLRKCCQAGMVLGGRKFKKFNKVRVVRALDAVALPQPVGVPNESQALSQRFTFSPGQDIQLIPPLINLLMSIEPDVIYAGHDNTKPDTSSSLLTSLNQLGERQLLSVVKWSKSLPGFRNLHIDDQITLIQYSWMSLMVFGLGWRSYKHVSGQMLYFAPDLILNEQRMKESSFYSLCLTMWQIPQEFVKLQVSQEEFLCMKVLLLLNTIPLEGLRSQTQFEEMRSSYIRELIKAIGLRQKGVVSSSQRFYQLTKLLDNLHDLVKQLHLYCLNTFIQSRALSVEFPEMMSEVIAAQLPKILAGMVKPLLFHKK
Method in brief: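 Antagonist mode: compounds tested against 1 nM (final) promegestone stimulation in HEK293T cells expressing PR-UAS-bla reporter, 16 hr at 37C, 5% CO2; beta-lactamase activity detected via B/G FRET substrate after 2 hr at room temperature.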

[16] = target: Estrogen receptor beta (Homo sapiens) (UniProt Q92731); test: qHTS assay to identify small molecule agonists of the estrogen receptor beta (ER-beta) signaling pathway (AID 1259377; active = well fitted activation curve with a large enough effect in the signal ratio in the repeat runs, not every such curve was filed as active; the % refers to the signal ratio)
Estrogen receptor beta (Homo sapiens), sequence (Q92731 whole entry, looked up, the tested form may be a part): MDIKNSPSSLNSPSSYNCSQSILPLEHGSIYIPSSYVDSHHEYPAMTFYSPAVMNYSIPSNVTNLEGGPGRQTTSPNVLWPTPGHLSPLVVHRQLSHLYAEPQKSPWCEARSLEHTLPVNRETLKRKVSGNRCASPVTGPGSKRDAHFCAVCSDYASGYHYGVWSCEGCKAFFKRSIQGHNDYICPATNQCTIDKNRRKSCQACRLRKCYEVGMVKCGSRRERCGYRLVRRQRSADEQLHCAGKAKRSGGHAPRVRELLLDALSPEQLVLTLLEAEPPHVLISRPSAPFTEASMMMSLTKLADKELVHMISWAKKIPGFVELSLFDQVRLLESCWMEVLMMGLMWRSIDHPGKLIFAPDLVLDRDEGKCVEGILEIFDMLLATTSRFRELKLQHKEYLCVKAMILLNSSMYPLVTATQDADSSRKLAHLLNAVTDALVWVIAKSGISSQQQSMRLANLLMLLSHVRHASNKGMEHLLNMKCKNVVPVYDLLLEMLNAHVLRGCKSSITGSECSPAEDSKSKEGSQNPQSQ
Method in brief: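 Agonist mode cell assay in GripTite HEK293T cells expressing an ER-beta fusion that drives beta-lactamase from an Upstream Activator Sequence; 16 hr compound exposure at 37C, then 2 h LiveBLAzer B/G FRET substrate at room temperature, fluorescence read-out.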

[17] = target: Estrogen receptor beta (Homo sapiens) (UniProt Q92731); test: qHTS assay to identify small molecule antagonists of the estrogen receptor beta (ER-beta) signaling pathway (AID 1259378; active = well fitted inhibition curve with a large enough effect in the signal ratio in the repeat runs, not every such curve was filed as active; the % refers to the signal ratio)
Method in brief: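 ER-beta-UAS-bla HEK293T cells in 2% charcoal-stripped FBS medium treated with compound plus 1nM final 17-beta-estradiol for 16 hr at 37C. Beta-lactamase reporter read by FRET substrate fluorescence after 2 hours at room temperature.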

[18] = qHTS assay to identify small molecule agonists or antagonists of the thyroid stimulating hormone receptor (TSHR) signaling pathway - wild type cell line counter screen (AID 1259384; calls by dose curve)
Method in brief: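 Wild-type Hek293 cells, 800/well, 18 h at 37C, then compound with Ro20-1724 for 30 min RT. cAMP by HTRF (cAMP-d2/anti-cAMP cryptate), 1 h RT, fluorescence read. 15 concentrations, triplicates.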

[19] = target: Progesterone receptor (Homo sapiens) (UniProt P06401); test: qHTS assay to identify small molecule agonists of the progesterone receptor (PR) signaling pathway (AID 1346784; calls by dose curve; note: nearly all actives have a fitted effect of over 30% in size)
Method in brief: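 Cells (PR-UAS-bla HEK 293T, GripTite) were plated in assay medium containing 2% charcoal-stripped FBS and incubated 6 hr. Test compounds in DMSO were added for 16 hr at 37C. FRET substrate was then loaded for 2 hr at room temperature before fluorescence reading.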

[20] = qHTS assay to identify small molecule phospholipidosis (PLD) inducers (AID 1259344; active = well fitted curve in the direction sought with a large enough effect; an effect the other way counts as inactive or inconclusive)
Method in brief: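 HepG2 cells, 900/well, treated with compound plus LipidTOX Red for 24 h at 37 C; amiodarone positive and DMSO negative controls. Fixed with paraformaldehyde/Hoechst, then high-content imaging scored LipidTOX pit count and integrated intensity per well and per cell.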
% is set by controls: 0 for no effect and ±100 for the full control effect.

CCCN(CCC)c1c([N+](=O)[O-])cc(C(F)(F)F)cc1[N+](=O)[O-]
inactive: Potency [1] | Potency [2] | outcome [3] | Potency [4] | Potency [5] | outcome [6] | Potency [7] | outcome [8] | Potency [9] | outcome [10] | Potency [11] | Potency [12] | Potency [13] | outcome [14] | Potency [15]

Cc1ccc(N)cc1Cl
inactive: Potency [1] | Potency [2] | outcome [3] | Potency [4] | Potency [5] | outcome [6] | Potency [7] | Potency [16] | outcome [17] | outcome [8] | Potency [9] | Potency [12] | outcome [18] | Potency [13] | outcome [14] | Potency [15]

CC(=O)C=C(C)C
inactive: Potency [1] | Potency [2] | outcome [3] | Potency [4] | Potency [5] | outcome [6] | outcome [8] | Potency [9] | Potency [12] | Potency [13] | outcome [14] | outcome [19] | Potency [15]

Clc1ccccc1Cl
inactive: outcome [20] | Potency [2] | outcome [3] | Potency [4] | Potency [5] | outcome [6] | Potency [7] | Potency [16] | outcome [17] | outcome [8] | Potency [9] | Potency [13] | outcome [14] | Potency [15]

CC(C)(Cl)Cl
inactive: Potency [2] | outcome [3] | Potency [4] | Potency [5] | outcome [6] | Potency [7] | outcome [8] | Potency [9] | Potency [11] | outcome [18] | Potency [13] | outcome [14] | Potency [15]

OCCN(CCO)CCO
inactive: PLD induction [20] 10.3% [at 7.66 µM] | Potency [2] | outcome [3] | Potency [4] | Potency [5] | outcome [6] | Potency [7] | outcome [8] | Potency [9] | Potency [11] | Potency [13] | outcome [14] | outcome [19] | Potency [15]

Nc1ccc(Cc2ccc(N)cc2)cc1
inactive: Potency [2] | outcome [3] | Potency [4] | Potency [5] | outcome [6] | Potency [7] | outcome [8] | Potency [11] | Potency [13] | outcome [14] | Potency [15]

CCNc1nc(NC(C)C)nc(SC)n1
inactive: Potency [2] | outcome [3] | Potency [4] | Potency [5] | outcome [6] | Potency [7] | Potency [16] | outcome [17] | outcome [8] | Potency [9] | outcome [10] | Potency [11] | outcome [18] | Potency [13] | outcome [14] | outcome [19] | Potency [15]

CCC(C)(CC)c1cc(NC(=O)c2c(OC)cccc2OC)on1
inactive: Potency [2] | outcome [3] | Potency [4] | Potency [5] | outcome [6] | Potency [16] | outcome [8] | Potency [9] | outcome [14] | outcome [19]
active: Potency [7] 6.88 µM

CCC[N+](=O)[O-]
23.9 µM (active) and inactive: Potency [11]
8.48 µM (active) and inactive: Potency [9] | Potency [15]
inactive: Potency [2] | outcome [3] | Potency [4] | Potency [5] | outcome [6] | Potency [7] | Potency [16] | outcome [17] | outcome [8] | outcome [18] | Potency [13] | outcome [14]
